Source: ChEMBL document CHEMBL4513216, “Probing the Open Global Health Chemical Diversity Library for Multistage-Active Starting Points for Next-Generation Antimalarials” (ACS Infect Dis, 2020)
Out of some 69,000 compounds screened, about 8,600 (12%) showed an effect of 50% or more. For the sample, strong results were picked, then their nearest neighbours and some compounds at random.

system: Plasmodium berghei; assay: Screen against P. berghei liver stage (PbLuc), transformed with Luciferase, at 10uM; type: functional, HepG2; conditions: tested at 10 uM

In order of rising INHIBITION:
1. CC(C)(C)C1CCC(O)(CNC(=O)CCS(C)(=O)=O)CC1 (configuration not stated)  -23.2%
2. CN1CC(=O)N(c2ccsc2)CC12CCN(Cc1cnn(C)c1)C2 (configuration not stated)  -13%
3. Cc1ccc(C(=O)N(C)Cc2ccc3c(c2)OCCO3)c(=O)[nH]1  -11.6%
4. CS(=O)(=O)N1CCC2(CCCN(Cc3ccccn3)C2)C1 (configuration not stated)  -11.6%
5. O=C(C1CCCC1)N1CCn2c(nnc2C2CCCNC2)C1 (configuration not stated)  -1.45%
6. Cc1nnc(SCCC(=O)N(C)Cc2c(F)cccc2Cl)[nH]1  -1.25%
7. OC1CCN(CCCn2ccnc2-c2c[nH]cn2)CC1  -0.273%
8. Cc1nnc(SCCC(=O)N(C)Cc2ccc(F)cc2F)[nH]1  1.96%
9. CC[C@@H](C)[C@@H](N)C(=O)Nc1cccc(-c2cnc(N(C)CCO)nc2)c1  8.53%
10. COc1cc(N2CCC(c3nccn3Cc3ccccn3)CC2)ncn1  8.97%
11. COCC(=O)N1CCC2(CCN(Cc3ccc(C)cc3)CC2)CC1  10.5%
12. CCc1c(O)nc2nc(N3CCOCC3)nn2c1C  11%
13. CCN(CC)S(=O)(=O)NC1CCN(c2ccc(OC)cc2)CC1  12.8%
14. CC[C@@H](C)[C@@H](N)C(=O)Nc1cccc(-c2cnc(N)nc2)c1  17.4%
15. Fc1cccc(CN2C[C@@H]3CN(Cc4ccccn4)C[C@@H]3C2)c1  18.6%
16. Cn1cnc(S(=O)(=O)N2C[C@H]3CC[C@@H](C2)N(Cc2ccccn2)C3)c1  20.9%
17. CC(C)(C)CC(=O)NCC(=O)Nc1ccn(Cc2cccnc2)n1  21.6%
18. CC(C)CN1CCCC2(CCN(c3ccccn3)C2)C1 (configuration not stated)  21.7%
19. CN(Cc1ccsc1)C(=O)c1cccc(S(=O)(=O)NCC2CCCO2)c1 (configuration not stated)  23.4%
20. Cc1cncc(C2CCN(Cc3ccc(S(C)(=O)=O)cc3)CC2)n1  25.3%
21. COCCNC(=O)Cn1cc(OCc2ccc(F)cc2)c(=O)cc1CO  26.9%
22. NC(=O)C1CCN(C(=O)Cn2ccc3cc(Br)ccc32)CC1  30.6%
23. COc1ccc(N2CCC(NS(=O)(=O)N(C)C(C)C)CC2)cc1  34.1%
24. O=C(NC1CC1)C1=CC2(CCN(CC3CC3)CC2)c2ccccc21  37.1%
25. CS(=O)(=O)NCc1cnc2n1CCN(Cc1ccco1)CC2  38.5%
26. Cn1cnc(S(=O)(=O)N2C[C@H]3CN(Cc4cccnc4)C[C@H]3C2)c1  49.1%
27. Cc1nnc(SCCC(=O)N(C)Cc2ccc(F)cc2Cl)[nH]1  51.1%
28. CCc1ccc(N2CCC(NS(=O)(=O)N(CC)CC)CC2)cc1  53.4%
29. Cn1cnc(S(=O)(=O)N2C[C@H]3CN(Cc4ccccn4)C[C@H]3C2)c1  76.4%
30. CC[C@@H](C)[C@@H](N)C(=O)Nc1cccc(-c2cnc(N(C)C)nc2)c1  76.8%
31. COc1cc(N2CCC3(CCCN(Cc4ccccn4)C3)C2)ncn1 (configuration not stated)  84.7%
32. COc1cc(N2C[C@H]3CN(Cc4ccccn4)C[C@H]3C2)ncn1  85.6%
